From PubChem BioAssay (NCI)
The panel holds about 79,000 compounds, 15% with a hit somewhere; the sample as a whole holds those more often. Activity calls are given as the source filed them. No stated cut-off is given here; in the data, active means growth inhibition above about 70%; inactive means the rest.

Legend:
[1] = NCI Yeast Anticancer Drug Screen. Data for the rad50 strain (AID 155);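 further: 0% = growth of vehicle-only cultures of the same strain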; details: S. cerevisiae rad50 strain growth inhibition, hits give high values
Summary of the method: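 Readout: growth inhibition relative to vehicle-treated cultures. Compound exposure was carried out in a genetically defined yeast strain deficient in DNA damage repair.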

[2] = NCI Yeast Anticancer Drug Screen. Data for the mec2-1 strain (AID 157); details: S. cerevisiae mec2-1 strain, hits give high values
Summary of the method: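 Yeast mec2-1 mutant treated with compound. Readout: growth inhibition vs vehicle controls.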

[3] = NCI Yeast Anticancer Drug Screen. Data for the sgs1 mgt1 strain (AID 161);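 further: 0% = growth of cultures given vehicle only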; details: S. cerevisiae sgs1 mgt1 strain, hits give high values
Summary of the method: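 Genetically altered yeast, compound exposure, growth inhibition relative to vehicle.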

[4] = NCI Yeast Anticancer Drug Screen. Data for the cln2 rad14 strain (AID 165);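 further: 0% = growth equal to vehicle treated cultures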; details: S. cerevisiae cln2 rad14 strain, hits give high values
Summary of the method: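 cln2 rad14 yeast strain; compound exposure; growth inhibition read vs vehicle controls.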

[5] = NCI Yeast Anticancer Drug Screen. Data for the bub3 strain (AID 167); details: S. cerevisiae bub3 mutant strain, hits give high values
Summary of the method: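 Readout: yeast growth inhibition, expressed relative to vehicle-only wells. The test organism is a mutant strain from a panel with lesions in DNA repair or checkpoint genes.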

[6] = NCI Yeast Anticancer Drug Screen. Data for the wt2 strain (AID 169);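 further: 0% = growth of vehicle-treated yeast cultures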; details: S. cerevisiae wt2 strain growth inhibition, hits give high values
Summary of the method: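 Read-out: growth inhibition versus vehicle-treated control cultures after compound exposure of the yeast strain.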

[7] = NCI Yeast Anticancer Drug Screen. Data for the mlh1 rad18 strain (AID 175); details: S. cerevisiae mlh1 rad18 strain growth inhibition, hits give high values
Summary of the method: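 Yeast w/ defined DNA-repair lesions; compound exposure; growth vs vehicle controls → % inhibition.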

[8] = at 5.0 µM (retest, dose inferred, filed as 0.5)
[9] = at 50.0 µM (retest, dose inferred, filed as 5.0)

Measured: growth inhibition

CC(C)N1CSC(=S)N(Cc2ccccc2)C1
active: [1]; [9] 91% | [1]; at 50.0 µM 77.7% | [2]; [9] 92% | [2]; at 50.0 µM 81.5% | [3]; [9] 98% | [4]; [9] 92% | [5]; [9] 92% | [5]; at 50.0 µM 88.2%
inactive: [1]; [8] 55% | [2]; [8] 46% | [3]; [8] -5% | [3]; at 50.0 µM 46.3% | [4]; [8] 56% | [4]; at 50.0 µM 19.5% | [5]; [8] 6% | [6]; at 1.2 µM 0% | [6]; at 3.7 µM 7% | [6]; at 11.0 µM 23% | [6]; at 33.0 µM 55% | [6]; at 100.0 µM 67% | [7]; [8] 30% | [7]; [9] 66% | [7]; at 50.0 µM 59.5%

Cc1nc(N=C(N)N)nc2ccc3ccccc3c12
active: [1]; at 50.0 µM 80.8% | [3]; [9] 98% | [4]; [9] 99% | [5]; [9] 96% | [6]; at 100.0 µM 97%
inactive: [1]; [8] 39% | [1]; [9] 38% | [2]; [8] 43% | [2]; [9] 69% | [2]; at 50.0 µM 37.9% | [3]; [8] -13% | [3]; at 50.0 µM 64.7% | [4]; [8] 62% | [4]; at 50.0 µM 34.8% | [5]; [8] -14% | [5]; at 50.0 µM 63.9% | [6]; at 1.2 µM 6% | [6]; at 3.7 µM 12% | [6]; at 11.0 µM 0% | [6]; at 33.0 µM 30% | [7]; [8] 28% | [7]; [9] 34% | [7]; at 50.0 µM 69.6%

CCO/C=C1\SC(=S)N(c2cccc(O)c2)C1=O
active: [1]; [9] 100% | [2]; [8] 74% | [2]; [9] 100% | [3]; [9] 90% | [4]; [9] 72% | [5]; [9] 91% | [6]; at 100.0 µM 96% | [7]; [9] 100% | [7]; at 50.0 µM 70.3%
inactive: [1]; [8] 57% | [1]; at 50.0 µM 28.4% | [2]; at 50.0 µM 15.3% | [3]; [8] 13% | [3]; at 50.0 µM 40.4% | [4]; [8] 29% | [4]; at 50.0 µM -2.6% | [5]; [8] 6% | [5]; at 50.0 µM 40.2% | [6]; at 1.2 µM -13% | [6]; at 3.7 µM -13% | [6]; at 11.0 µM -13% | [6]; at 33.0 µM 22% | [7]; [8] 54%
